Assay [1] in a line: CCTE_Shafer_MEA_acute_spike_number: CCTE's Neural Acute Assay for Total Number of Spikes, Shafer Lab (AID 2284008).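 For AC50: curve fitted for decrease in spike count so AC50 reflects inhibitors.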 The essentials:
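Rat primary cortical neurons on 48-well MEA plates, DIV 13 or 15, at 37 C. 40 min baseline then 40 min with compound (0.03-40 uM); spikes detected at 8x rms noise, expressed as percent change from baseline.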

Assay [2] can be described thus: CCTE_Shafer_MEA_acute_firing_rate_mean: CCTE's Neural Acute Assay for Mean Firing Rate, Shafer Lab (AID 2284009).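 Note: analyzed for loss of signal so actives lower firing rate relative to DMSO.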 The essentials: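 Spontaneous spiking of primary rat cortical networks, DIV 13/15, 37 C. Compound 0.03-40 uM, n ≥3 wells; 40 min baseline vs 40 min treated. Endpoint fitted in loss-of-signal direction against DMSO.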
The nature of assay [3]: CCTE_Harrill_HTTr_Viability_MCF7: CCTE's 6-hour Cell Viability Assessment for the High-Throughput Transcriptomics (HTTr) Platform, in MCF-7 cells cultured in DMEM + 10% fetal bovine serum, Harrill Lab (AID 2284010). A digest of the protocol: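 Read-out is propidium iodide gain of signal by high-content imaging, reflecting membrane integrity loss. Measurements are taken 6 h after dosing, eight concentrations per chemical, with DMSO serving as baseline for bidirectional curve fitting.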

Assay [4] in a line: CCTE_Harrill_HTTr_Apoptosis_MCF7: CCTE's 6-hour Apoptosis Assessment for the High-Throughput Transcriptomics (HTTr) Platform, in MCF-7 cells cultured in DMEM + 10% fetal bovine serum, Harrill Lab (AID 2284011). A digest of the protocol: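 MCF-7 cells in DMEM + 10% FBS exposed 6 h to chemicals over an eight-point dilution series. Caspase-3/7 activation imaged by high-content CellEvent Green staining; fitted bidirectionally versus DMSO.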

A short description of assay [5]: CCTE_Shafer_MEA_acute_burst_number: CCTE's Neural Acute Assay for Single-Electrode Bursts, Shafer Lab (AID 2284013). The essentials:
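Burst totals were derived with adaptive spike detection (8x rms threshold) on filtered signals from rat cortical cultures; change relative to pre-treatment baseline after 40-min compound exposure (0.03-40 uM) was fitted in the negative direction against DMSO.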

Assay [6] in a line: CCTE_Shafer_MEA_acute_burst_duration_mean: CCTE's Neural Acute Assay for Mean Burst Duration, Shafer Lab (AID 2284014).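 Note: hits are decreases in mean burst duration relative to DMSO controls.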 The essentials: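 Acute exposure of mature rat cortical networks (DIV 13 or 15) grown on microelectrode arrays to 0.03-40 uM compound. Mean burst duration compared with the 40-min pre-dose baseline over a 40-min post-dose recording at 37 C.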
Assay [7] can be described thus: CCTE_Harrill_HTTr_CellCount_MCF7: CCTE's Cell Proliferation Assessment for the High-Throughput Transcriptomics (HTTr) Platform, Harrill Lab (AID 2284012; active = hit-call score of the fitted dose curve at least 0.9, where 1 is the maximum;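 note: cells exposed to compound for six hours; intended direction is loss of nuclei count meaning fewer cells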). A digest of the protocol: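 Cell count served as viability reporter: loss of Hoechst-stained nuclei, counted by high content imaging, marks decreased growth or survival. Exposure was 6 h in MCF-7 cells across eight concentrations, with DMSO as baseline.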

Assay [8] in a line: CCTE_Simmons_MITO_basal_resp_rate: CCTE's HepG2 Seahorse XF Respirometric Screening Assay at Basal Respiratory State, Simmons Lab (AID 2284001). Particulars: actives raise or lower the signal. The essentials:
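Readout is oxygen consumption rate after test compound injection, measured by Seahorse XF in HepG2 cells. Seven concentrations from 125 nM up to 100 uM final are tested, and activity in either direction is fitted against DMSO.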

The nature of assay [9]: CCTE_Simmons_MITO_inhib_resp_rate: CCTE's HepG2 Seahorse XF Respirometric Screening Assay at Inhibited Respiratory State [full ETC block], Simmons Lab (AID 2284006). Conditions: actives raise or lower the signal. The essentials: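 Seahorse respirometry, HepG2, 72 min total, 6-min mix/measure cycles. Cpd 125 nM–100 uM final ×7, n=3 biological. Sequential FCCP, rotenone/antimycin A; inhibited-respiration OCR, bidirectional fit vs DMSO.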

Assay [10] can be described thus: CCTE_Simmons_MITO_viability: CellTiter-Glo Viability Assessment for CCTE's HepG2 Seahorse XF Respirometric Screening Assay [post-hoc], Simmons Lab (AID 2284007; active = hit-call score of the fitted dose curve at least 0.9, where 1 is the maximum). A digest of the protocol:
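Cytotoxicity readout: ATP quantitation via luciferase in HepG2 cells treated 90 min with seven titrated concentrations (125 nM to 100 uM, final). Curves fitted relative to DMSO negative control, three biological replicates per concentration.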

Inconclusive results are not listed. Active and inactive are the calls of the source. Rule for the calls, unless noted: active = hit-call score of the fitted dose curve at least 0.9, where 1 is the maximum; inactive = score below 0.9.

Take `Cc1ccn2nc(S(=O)(=O)Nc3c(F)cccc3F)nc2n1`: the outcome in [1], in assay [2], in assay [3], in assay [4], in assay [5] and in assay [6] was inactive.

Consider `CSc1nc(NC(C)C)nc(NC(C)C)n1`, for which the outcome in [3], in assay [4] and in assay [7] was inactive.

As to `CNc1cnn(-c2cccc(C(F)(F)F)c2)c(=O)c1Cl`, the outcome in assay [3], in [4] and in assay [7] was inactive.

`CC(=NC#N)N(C)Cc1ccc(Cl)nc1`: the molecule was called inactive in assay [1], in [2], in [3], in [4], in assay [7] and in [5]. In addition, in [6], the call was inactive.

In the case of `CCOP(=S)(OCC)SCCSCC`, the result in assay [8], in assay [9], in assay [1], in assay [2], in assay [3] and in assay [4] was inactive. Also, the call in assay [5] and in [6] was inactive.

In the case of `O=C(O)c1cc(Oc2ccc(C(F)(F)F)cc2Cl)ccc1[N+](=O)[O-]`, the outcome in assay [9], in [10], in assay [1], in [2], in [3] and in [4] was inactive. The call in assay [7], in assay [5] and in assay [6] was inactive.

On to `CCCCN(CC)c1c([N+](=O)[O-])cc(C(F)(F)F)cc1[N+](=O)[O-]`, for which the result in assay [3] and in [4] was inactive.

`CCOP(=O)(SC(C)CC)N1CCSC1=O` (centres undefined): the outcome in assay [3] and in assay [4] was inactive.

Regarding `CCc1cnc(C2=NC(C)(C(C)C)C(=O)N2)c(C(=O)O)c1` (centres undefined), the molecule was classed as inactive in assay [1], in assay [2], in assay [3], in assay [4], in [7] and in assay [5]. The call in assay [6] was inactive.

For the molecule `CCOP(=O)(OCC)Oc1cc(C)nc(C(C)C)n1`, the result in assay [3], in [4] and in [7] was inactive.

For `CCOP(=S)(OCC)Oc1cc(C)nc(C(C)C)n1`, the outcome in assay [3], in assay [4] and in assay [7] was inactive.

On to `C#CC(C)(C)NC(=O)c1cc(Cl)cc(Cl)c1`, for which the outcome in assay [3] and in assay [4] was inactive.

Consider `CN(C)NC(=O)CCC(=O)O`, for which the result in [1], in assay [2], in [3], in [4], in assay [5] and in assay [6] was inactive.

As to `CN(C)C(=O)Nc1cccc(C(F)(F)F)c1`, the outcome in [3] and in assay [4] was inactive.

Regarding `CCOP(=S)(OCC)Oc1ccc([N+](=O)[O-])cc1`, the outcome in [3], in assay [4] and in assay [7] was inactive.

As to `Nc1nc(N)nc(NC2CC2)n1`, the result in assay [3], in assay [4] and in [7] was inactive.

For the molecule `Cc1cc(C2CC2)nc(Nc2ccccc2)n1`, the outcome in [3], in [4] and in assay [7] was inactive.

As to `CC1=NNC(=O)N(/N=C/c2cccnc2)C1`, the result in assay [1], in assay [2], in assay [3], in [4], in [7] and in assay [5] was inactive. Besides, the result in assay [6] was inactive.

For `COc1cc(OC)nc(Sc2cccc(Cl)c2C(=O)O)n1`, the call in assay [1], in assay [2], in [3], in assay [4], in assay [5] and in [6] was inactive.

With `CCCCSP(=O)(SCCCC)SCCCC`, the outcome in assay [3] and in assay [4] was inactive.

For `CN1COCN(Cc2cnc(Cl)s2)C1=N[N+](=O)[O-]`, the call in assay [1], in assay [2], in [3], in assay [4], in assay [5] and in assay [6] was inactive.

As for `CC(Oc1cccc(Cl)c1)C(=O)O` (centres undefined), the result in assay [3] and in [4] was inactive.

Consider `CNC(=O)Oc1cccc2c1OC(C)(C)O2`, for which the outcome in [3], in assay [4] and in [7] was inactive.

Turning to `CNC(=O)ON=C(C)SC`, the outcome in assay [3] and in assay [4] was inactive.

For `S=C1NCCN1`, the outcome in [3] and in [4] was inactive.

In the case of `COc1cccc(C(=O)NN(C(=O)c2cc(C)cc(C)c2)C(C)(C)C)c1C`, the outcome in assay [3], in [4] and in assay [7] was inactive.

In the case of `CCOP(=S)(OCC)Oc1ccc2c(C)c(Cl)c(=O)oc2c1`, the AC50 in assay [1] is 1.85 µM (active); in [2] it was 1.85 µM (active); in assay [5] it was 1.94 µM (active). For the same molecule, the outcome in assay [3], in assay [4], in assay [7] and in [6] was inactive.

Turning to `CCCCOC(=O)[C@@H](C)Oc1ccc(Oc2ccc(C#N)cc2F)cc1`, the molecule was classed as inactive in assay [8], in assay [9], in assay [10], in assay [3] and in assay [4].

On to `COP(=O)(OC)C(O)C(Cl)(Cl)Cl` (centres undefined), for which the outcome in assay [1], in assay [2], in [3], in assay [4], in assay [7] and in assay [5] was inactive. Moreover, in [6], the molecule was classed as inactive.

For orientation: AC50 means the concentration at which the activity in the assay is half-maximal.
